Measurements: the supplement of paper PMC11732987, “Enantioselective OTUD7B fragment discovery through chemoproteomics screening and high-throughput optimisation” (Communications Chemistry, 2025)

Tests used:
Assay in all cases: log2 ratio of Biotin-Ahx-Ub-VS probe labelling (fragment/DMSO); higher = less target engagement (more negative = stronger competition), active = hit call of the paper (q ≤ 0.05, log2 ratio ≤ -1)
Details in all cases: compound concentration: 200 uM; treatment time: 3 h
USP42 = molecular target: T1, USP42 (UniProt Q9H9J4)
T1 sequence (whole entry): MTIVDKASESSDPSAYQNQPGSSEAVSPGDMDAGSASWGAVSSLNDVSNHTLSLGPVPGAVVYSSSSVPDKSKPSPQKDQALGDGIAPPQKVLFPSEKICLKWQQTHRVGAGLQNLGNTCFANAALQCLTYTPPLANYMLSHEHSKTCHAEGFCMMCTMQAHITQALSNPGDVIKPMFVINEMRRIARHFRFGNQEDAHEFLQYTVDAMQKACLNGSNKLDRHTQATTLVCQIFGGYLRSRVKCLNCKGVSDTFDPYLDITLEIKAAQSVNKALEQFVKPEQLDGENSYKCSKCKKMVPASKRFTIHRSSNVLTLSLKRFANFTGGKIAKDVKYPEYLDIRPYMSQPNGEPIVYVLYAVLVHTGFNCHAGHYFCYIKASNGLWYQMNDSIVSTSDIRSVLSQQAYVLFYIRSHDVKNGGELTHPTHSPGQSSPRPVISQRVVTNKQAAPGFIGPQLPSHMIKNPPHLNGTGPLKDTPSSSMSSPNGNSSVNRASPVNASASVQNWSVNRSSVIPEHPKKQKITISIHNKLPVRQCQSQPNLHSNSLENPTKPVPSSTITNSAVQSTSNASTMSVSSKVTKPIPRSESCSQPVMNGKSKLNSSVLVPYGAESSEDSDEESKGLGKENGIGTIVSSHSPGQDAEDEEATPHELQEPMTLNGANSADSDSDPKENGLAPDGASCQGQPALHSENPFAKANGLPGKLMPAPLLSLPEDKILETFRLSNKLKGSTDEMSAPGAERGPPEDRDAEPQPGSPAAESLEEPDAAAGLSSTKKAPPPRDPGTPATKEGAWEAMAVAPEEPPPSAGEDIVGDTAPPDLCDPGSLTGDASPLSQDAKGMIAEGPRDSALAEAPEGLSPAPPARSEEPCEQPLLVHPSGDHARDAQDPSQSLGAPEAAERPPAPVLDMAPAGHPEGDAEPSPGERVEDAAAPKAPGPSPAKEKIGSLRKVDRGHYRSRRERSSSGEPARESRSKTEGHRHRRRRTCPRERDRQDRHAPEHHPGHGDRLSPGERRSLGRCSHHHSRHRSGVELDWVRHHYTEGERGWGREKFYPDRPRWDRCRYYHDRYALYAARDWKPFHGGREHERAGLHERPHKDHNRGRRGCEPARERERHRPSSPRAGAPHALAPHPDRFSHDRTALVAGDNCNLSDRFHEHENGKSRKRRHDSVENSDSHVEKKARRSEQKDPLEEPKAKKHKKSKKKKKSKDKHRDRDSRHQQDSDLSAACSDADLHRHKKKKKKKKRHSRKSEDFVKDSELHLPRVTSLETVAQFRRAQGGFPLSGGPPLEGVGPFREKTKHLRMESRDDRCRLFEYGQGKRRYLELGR
Procedure, shortened: (§1)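 Fragment (200 µM) or vehicle was incubated for 3 h with triplicate HEK293T lysate samples of 495 µg, which were then treated with Biotin-Ahx-Ub-VS at 0.5 µM final for 1 h. Labelled DUBs were enriched on NeutrAvidin, digested with LysC and trypsin, and analysed by diaPASEF LC-MS/MS. Values are average log2 fragment/vehicle ratios from an unpaired t-test on global-median-normalised Spectronaut label-free quantities, using proteins with ≥2 unique peptides.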

USP46 = USP46 (UniProt P62068)
Procedure, shortened: as §1

USP47 = molecular target: T2, USP47 (UniProt Q96K76)
T2 sequence (whole entry): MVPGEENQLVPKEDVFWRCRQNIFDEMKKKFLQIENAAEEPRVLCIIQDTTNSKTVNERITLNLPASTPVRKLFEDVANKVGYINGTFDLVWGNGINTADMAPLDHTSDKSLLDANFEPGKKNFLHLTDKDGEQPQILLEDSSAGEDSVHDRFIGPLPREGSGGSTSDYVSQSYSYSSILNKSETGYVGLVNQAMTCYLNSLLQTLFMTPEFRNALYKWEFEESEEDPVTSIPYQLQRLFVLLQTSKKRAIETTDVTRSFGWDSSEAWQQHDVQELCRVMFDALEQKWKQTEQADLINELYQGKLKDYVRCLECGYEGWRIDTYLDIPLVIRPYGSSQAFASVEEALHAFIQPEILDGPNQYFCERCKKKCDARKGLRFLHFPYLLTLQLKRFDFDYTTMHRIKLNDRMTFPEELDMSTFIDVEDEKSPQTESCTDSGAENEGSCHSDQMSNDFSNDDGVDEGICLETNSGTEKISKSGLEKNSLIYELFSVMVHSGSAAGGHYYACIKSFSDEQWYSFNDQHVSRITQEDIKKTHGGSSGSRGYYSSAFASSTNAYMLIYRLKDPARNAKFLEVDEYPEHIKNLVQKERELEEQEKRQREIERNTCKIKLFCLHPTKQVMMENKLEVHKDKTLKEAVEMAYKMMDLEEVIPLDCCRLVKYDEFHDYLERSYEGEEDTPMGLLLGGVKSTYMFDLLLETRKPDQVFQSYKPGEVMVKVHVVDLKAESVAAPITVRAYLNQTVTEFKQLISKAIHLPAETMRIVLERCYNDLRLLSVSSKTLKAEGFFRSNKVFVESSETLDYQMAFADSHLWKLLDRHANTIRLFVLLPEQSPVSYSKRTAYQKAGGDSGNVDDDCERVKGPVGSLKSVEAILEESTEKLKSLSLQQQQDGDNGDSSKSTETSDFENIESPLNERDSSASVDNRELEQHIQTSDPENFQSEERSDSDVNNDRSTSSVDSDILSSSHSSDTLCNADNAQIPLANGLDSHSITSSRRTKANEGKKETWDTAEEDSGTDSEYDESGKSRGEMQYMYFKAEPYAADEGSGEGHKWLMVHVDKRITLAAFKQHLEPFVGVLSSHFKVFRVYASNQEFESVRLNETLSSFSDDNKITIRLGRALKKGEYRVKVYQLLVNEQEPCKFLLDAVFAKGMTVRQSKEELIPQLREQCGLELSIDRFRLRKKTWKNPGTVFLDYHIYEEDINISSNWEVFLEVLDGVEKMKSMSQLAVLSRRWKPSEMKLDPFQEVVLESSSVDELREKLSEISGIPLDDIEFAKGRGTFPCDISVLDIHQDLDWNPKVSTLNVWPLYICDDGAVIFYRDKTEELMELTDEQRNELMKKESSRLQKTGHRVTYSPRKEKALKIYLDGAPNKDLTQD
Procedure, shortened: as §1

USP48 = molecular target: T3, USP48 (UniProt Q86UV5)
T3 sequence (whole entry): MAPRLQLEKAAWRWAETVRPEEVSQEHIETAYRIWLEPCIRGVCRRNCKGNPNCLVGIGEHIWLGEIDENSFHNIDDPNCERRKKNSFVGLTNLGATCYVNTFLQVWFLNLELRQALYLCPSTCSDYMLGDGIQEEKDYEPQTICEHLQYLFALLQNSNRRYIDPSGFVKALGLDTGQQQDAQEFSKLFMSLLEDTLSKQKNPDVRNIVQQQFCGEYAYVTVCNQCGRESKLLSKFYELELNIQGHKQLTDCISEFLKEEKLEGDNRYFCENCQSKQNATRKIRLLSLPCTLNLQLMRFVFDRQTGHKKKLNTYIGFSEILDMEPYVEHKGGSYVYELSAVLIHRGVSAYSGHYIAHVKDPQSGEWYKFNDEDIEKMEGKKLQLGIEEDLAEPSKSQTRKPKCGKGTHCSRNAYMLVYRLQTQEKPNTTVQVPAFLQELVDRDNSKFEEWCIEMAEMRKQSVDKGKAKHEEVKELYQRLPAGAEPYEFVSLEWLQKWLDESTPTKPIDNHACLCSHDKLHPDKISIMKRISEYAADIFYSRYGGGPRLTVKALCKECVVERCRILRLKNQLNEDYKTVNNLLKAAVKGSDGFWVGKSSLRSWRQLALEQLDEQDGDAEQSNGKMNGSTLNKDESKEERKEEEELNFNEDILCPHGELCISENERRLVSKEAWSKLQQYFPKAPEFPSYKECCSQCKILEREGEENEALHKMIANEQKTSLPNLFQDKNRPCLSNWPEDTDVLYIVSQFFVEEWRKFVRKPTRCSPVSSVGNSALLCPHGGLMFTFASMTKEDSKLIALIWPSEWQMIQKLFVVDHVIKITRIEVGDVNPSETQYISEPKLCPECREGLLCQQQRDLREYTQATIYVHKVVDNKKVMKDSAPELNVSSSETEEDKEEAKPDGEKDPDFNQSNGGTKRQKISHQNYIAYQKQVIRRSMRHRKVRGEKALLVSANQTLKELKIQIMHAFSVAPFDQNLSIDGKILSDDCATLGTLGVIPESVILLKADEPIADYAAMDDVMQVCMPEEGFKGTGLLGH
Procedure, shortened: as §1

USP5 = molecular target: T4, USP5 (UniProt P45974)
T4 sequence (whole entry): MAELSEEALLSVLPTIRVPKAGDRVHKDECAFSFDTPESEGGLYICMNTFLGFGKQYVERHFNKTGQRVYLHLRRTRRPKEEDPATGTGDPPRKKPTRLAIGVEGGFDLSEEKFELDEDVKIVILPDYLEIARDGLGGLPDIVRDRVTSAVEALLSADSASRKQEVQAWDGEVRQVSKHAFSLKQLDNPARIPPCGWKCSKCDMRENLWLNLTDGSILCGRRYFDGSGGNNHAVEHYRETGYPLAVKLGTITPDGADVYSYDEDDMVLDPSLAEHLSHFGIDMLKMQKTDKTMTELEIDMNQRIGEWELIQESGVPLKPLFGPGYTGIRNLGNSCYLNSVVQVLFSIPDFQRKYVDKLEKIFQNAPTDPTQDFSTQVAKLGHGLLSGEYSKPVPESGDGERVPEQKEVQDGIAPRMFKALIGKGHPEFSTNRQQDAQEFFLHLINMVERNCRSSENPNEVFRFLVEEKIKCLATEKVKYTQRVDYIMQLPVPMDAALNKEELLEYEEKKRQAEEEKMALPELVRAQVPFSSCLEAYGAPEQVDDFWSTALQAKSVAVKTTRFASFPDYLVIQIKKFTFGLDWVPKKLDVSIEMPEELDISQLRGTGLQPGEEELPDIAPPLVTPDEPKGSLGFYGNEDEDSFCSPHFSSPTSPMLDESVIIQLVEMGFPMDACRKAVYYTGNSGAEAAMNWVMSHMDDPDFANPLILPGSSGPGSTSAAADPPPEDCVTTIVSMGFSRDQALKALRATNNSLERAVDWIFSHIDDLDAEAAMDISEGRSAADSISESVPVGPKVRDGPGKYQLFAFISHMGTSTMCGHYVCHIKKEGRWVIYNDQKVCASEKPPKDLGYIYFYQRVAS
Procedure, shortened: as §1

USP54 = USP54 (UniProt Q70EL1)
Procedure, shortened: as §1

USP7 = USP7 (UniProt Q93009)
Procedure, shortened: as §1

USP8 = molecular target: T5, USP8 (UniProt P40818)
T5 sequence (whole entry): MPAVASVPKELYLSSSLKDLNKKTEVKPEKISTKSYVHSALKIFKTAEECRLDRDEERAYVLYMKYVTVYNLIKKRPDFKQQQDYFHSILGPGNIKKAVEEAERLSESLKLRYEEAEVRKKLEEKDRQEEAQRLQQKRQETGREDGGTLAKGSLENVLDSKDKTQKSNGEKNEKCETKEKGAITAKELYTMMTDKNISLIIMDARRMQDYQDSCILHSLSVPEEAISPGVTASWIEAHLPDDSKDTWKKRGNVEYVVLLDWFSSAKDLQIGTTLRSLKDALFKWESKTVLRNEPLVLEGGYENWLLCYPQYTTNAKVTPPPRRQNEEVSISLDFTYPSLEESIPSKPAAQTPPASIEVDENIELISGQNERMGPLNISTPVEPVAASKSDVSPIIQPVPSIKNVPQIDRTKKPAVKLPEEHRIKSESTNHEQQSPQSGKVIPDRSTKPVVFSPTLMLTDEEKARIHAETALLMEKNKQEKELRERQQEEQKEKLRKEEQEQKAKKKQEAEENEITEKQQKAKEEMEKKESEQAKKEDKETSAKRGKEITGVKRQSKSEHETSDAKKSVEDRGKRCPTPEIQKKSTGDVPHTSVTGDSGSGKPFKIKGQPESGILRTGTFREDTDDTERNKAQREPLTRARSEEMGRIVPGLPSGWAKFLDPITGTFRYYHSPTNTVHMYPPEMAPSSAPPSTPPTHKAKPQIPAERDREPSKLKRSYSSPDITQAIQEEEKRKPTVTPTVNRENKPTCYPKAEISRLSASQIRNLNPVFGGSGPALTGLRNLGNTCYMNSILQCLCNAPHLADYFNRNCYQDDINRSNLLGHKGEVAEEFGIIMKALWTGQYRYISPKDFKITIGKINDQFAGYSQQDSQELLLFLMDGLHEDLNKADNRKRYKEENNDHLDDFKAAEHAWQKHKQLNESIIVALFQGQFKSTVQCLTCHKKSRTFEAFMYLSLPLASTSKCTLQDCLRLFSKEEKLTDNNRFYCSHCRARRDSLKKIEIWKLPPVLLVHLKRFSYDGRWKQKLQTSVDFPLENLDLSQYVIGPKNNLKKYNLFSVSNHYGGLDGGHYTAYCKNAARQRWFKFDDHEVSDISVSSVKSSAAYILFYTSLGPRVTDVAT
Procedure, shortened: as §1

USP9X = USP9X (UniProt Q93008)
Procedure, shortened: as §1

UniProt O00487 = molecular target: UniProt O00487
Procedure, shortened: as §1

Measured: log2 ratio of Biotin-Ahx-Ub-VS probe labelling

Sequence of USP9X (Q93008 whole entry): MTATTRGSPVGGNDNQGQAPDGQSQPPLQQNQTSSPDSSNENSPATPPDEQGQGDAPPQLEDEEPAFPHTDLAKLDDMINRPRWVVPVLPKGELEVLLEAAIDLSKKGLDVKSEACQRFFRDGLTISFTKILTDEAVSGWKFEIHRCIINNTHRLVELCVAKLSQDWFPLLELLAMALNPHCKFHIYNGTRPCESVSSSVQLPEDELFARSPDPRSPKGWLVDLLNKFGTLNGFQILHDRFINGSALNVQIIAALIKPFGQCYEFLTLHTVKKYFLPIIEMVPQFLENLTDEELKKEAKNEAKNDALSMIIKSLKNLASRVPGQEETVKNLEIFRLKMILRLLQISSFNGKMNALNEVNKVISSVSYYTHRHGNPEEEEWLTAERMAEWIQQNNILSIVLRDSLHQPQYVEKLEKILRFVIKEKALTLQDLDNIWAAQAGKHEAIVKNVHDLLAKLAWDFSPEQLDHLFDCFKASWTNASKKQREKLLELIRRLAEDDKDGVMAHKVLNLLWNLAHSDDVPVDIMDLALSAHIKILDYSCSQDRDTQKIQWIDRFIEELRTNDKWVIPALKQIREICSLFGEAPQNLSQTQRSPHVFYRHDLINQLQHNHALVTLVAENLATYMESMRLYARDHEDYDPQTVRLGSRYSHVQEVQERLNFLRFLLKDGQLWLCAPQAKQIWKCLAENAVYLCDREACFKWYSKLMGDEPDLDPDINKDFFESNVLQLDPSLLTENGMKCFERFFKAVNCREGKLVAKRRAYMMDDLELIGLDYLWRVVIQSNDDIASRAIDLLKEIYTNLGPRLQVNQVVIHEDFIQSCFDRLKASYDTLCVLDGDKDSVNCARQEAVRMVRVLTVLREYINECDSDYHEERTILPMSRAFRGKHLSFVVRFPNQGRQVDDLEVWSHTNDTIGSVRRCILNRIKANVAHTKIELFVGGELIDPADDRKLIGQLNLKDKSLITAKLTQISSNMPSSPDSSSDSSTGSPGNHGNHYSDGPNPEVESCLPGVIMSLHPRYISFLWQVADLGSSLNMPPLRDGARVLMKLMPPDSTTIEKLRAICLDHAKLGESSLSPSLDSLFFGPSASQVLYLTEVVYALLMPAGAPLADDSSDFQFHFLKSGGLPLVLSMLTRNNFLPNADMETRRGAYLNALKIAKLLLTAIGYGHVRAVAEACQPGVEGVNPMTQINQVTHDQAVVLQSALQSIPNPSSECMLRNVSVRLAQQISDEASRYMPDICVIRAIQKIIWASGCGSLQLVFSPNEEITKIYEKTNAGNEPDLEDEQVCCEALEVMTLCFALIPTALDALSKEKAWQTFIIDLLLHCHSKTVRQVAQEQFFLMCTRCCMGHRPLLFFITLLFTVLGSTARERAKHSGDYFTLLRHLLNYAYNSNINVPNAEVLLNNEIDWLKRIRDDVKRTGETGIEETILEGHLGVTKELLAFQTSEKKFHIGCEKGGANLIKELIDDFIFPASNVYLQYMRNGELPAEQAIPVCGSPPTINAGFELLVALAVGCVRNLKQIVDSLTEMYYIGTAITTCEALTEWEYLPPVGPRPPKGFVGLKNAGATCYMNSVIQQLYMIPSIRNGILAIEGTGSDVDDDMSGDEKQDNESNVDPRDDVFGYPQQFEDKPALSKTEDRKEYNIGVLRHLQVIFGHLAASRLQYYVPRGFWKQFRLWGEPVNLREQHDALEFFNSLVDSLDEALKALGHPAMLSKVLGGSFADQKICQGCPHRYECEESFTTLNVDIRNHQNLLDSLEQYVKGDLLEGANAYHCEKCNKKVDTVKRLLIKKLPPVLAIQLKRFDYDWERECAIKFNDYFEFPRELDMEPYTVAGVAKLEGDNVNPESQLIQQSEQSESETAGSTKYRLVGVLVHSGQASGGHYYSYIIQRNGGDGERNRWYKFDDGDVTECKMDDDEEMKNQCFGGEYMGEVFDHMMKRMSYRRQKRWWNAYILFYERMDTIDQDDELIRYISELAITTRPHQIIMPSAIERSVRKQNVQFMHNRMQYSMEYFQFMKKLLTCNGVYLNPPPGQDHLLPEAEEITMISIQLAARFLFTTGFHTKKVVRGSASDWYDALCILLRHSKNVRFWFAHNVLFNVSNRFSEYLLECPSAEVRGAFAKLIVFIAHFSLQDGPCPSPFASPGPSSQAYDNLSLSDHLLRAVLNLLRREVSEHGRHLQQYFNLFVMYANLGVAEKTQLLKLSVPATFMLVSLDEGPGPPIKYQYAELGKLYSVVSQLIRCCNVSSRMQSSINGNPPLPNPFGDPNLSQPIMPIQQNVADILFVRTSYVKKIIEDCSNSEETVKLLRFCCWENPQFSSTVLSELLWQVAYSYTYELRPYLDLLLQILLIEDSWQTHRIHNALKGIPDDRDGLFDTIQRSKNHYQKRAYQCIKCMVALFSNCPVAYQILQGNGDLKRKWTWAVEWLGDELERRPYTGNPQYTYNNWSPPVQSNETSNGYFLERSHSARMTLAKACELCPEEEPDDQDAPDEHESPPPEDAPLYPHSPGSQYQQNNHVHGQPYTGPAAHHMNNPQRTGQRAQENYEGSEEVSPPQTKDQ
Sequence of USP54 (Q70EL1 whole entry): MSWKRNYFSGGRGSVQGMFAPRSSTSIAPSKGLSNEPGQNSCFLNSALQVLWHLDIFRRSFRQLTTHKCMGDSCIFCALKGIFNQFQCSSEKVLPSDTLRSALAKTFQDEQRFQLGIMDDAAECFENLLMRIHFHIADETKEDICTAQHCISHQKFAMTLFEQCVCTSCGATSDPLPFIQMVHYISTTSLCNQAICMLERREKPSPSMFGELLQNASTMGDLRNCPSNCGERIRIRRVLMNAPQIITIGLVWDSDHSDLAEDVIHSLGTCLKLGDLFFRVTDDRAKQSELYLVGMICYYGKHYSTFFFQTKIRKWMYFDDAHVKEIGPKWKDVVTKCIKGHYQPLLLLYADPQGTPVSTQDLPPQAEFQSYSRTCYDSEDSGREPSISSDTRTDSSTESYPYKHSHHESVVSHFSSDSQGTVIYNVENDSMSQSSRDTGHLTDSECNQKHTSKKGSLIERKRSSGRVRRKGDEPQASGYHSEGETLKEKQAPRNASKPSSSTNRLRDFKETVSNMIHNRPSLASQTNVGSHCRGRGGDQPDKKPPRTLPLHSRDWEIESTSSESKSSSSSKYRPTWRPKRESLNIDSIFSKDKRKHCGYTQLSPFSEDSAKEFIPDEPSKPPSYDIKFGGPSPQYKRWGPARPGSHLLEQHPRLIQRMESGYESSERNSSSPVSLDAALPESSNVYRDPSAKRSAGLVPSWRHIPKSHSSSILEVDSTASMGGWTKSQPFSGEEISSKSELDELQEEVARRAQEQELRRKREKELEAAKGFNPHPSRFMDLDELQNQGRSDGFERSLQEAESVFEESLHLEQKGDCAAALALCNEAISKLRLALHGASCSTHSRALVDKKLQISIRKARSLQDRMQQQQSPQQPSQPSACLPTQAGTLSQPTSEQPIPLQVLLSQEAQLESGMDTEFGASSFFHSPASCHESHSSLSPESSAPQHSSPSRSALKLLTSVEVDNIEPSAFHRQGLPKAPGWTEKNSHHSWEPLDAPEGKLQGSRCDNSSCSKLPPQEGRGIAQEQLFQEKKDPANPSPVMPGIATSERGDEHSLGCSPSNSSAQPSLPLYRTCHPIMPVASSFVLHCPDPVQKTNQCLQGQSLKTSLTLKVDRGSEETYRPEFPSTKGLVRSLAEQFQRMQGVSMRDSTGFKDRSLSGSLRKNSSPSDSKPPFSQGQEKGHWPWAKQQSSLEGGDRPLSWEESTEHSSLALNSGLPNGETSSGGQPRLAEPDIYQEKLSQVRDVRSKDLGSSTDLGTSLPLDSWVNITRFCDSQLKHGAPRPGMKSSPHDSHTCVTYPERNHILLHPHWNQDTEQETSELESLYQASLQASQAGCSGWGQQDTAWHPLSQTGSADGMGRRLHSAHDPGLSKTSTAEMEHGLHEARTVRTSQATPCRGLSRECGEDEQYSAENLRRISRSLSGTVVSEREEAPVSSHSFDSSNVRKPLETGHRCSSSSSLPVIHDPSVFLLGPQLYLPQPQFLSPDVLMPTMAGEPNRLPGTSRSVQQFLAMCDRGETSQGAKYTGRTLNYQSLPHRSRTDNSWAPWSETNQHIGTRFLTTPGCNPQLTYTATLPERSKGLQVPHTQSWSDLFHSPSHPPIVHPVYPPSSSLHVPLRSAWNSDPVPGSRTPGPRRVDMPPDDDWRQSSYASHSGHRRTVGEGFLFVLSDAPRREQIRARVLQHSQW
Sequence of UniProt O00487 (O00487 whole entry): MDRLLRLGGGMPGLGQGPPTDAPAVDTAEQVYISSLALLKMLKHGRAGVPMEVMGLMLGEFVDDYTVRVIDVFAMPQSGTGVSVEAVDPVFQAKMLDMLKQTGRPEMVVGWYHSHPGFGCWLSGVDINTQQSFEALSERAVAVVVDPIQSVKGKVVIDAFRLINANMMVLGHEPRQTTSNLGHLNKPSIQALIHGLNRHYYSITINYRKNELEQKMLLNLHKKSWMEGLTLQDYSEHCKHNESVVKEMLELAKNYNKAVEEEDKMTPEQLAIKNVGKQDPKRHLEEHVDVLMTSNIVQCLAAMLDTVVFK
Sequence of USP46 (P62068 whole entry): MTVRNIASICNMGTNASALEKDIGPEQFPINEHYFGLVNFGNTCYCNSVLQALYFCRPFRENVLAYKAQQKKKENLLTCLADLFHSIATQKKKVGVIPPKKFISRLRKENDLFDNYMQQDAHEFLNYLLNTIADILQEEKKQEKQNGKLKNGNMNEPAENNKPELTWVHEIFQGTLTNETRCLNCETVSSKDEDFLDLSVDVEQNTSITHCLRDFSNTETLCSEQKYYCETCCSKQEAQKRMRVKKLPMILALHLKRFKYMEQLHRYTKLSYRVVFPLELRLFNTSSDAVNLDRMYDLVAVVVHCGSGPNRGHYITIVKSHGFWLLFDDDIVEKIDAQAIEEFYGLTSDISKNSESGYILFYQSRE

Cc1ccccc1CN(C)C(=O)CCl
inactive: USP42 -0.263 | USP46 -0.653 | USP47 -1 | USP48 -0.83 | USP5 -0.152 | USP54 1.1 | USP8 -0.825 | USP9X -0.836 | UniProt O00487 -0.14
active: USP7 -1.57
